Compounds with a hit are over-represented: about 3.2% of the library has one in this group of screens.
DNA Pol III inh – qHTS Assay for Inhibitors of DNA Polymerase III Holoenzyme System. AID 603, 2007. reconstituted DNA polymerase III holoenzyme replication, biochemical. Potency, µM (titrated, usually from 57.1 µM), inactives show top-dose activity change, negative = inhibition. 71,000 tested, 0.25% active; note: potency is the fitted concentration of half-maximal effect; % is set by controls: 0 for no effect and ±100 for the full control effect
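Reconstituted *E. coli* holoenzyme (0.35 nM Pol III, 1 nM beta, 154 nM SSB, 2 nM primase) was preincubated with compound for 15 min at RT. Synthesis on 1.4 nM ssM13Gori ran 35 min, then was stopped with PicoGreen/EDTA and read as dsDNA fluorescence.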
YjeE inh – qHTS Assay for Inhibitors of YjeE; purified YjeE enzyme, qHTS inhibition assay; 71,000 tested, 0.05% active; tRNA threonylcarbamoyladenosine biosynthesis protein TsaE (Escherichia coli (strain …; Potency, µM; AID 605, 2007
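Purified YjeE (10 uM) with BODIPY Texas Red-labeled ADP probe (2 uM); compounds pin-transferred, 15 min at room temperature. Binding inhibition read as decreased fluorescence polarization; ADP titration as control.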
BRCT inh red – qHTS Assay for Inhibitors of BRCT-Phosphoprotein Interaction (Red Fluorophore); Breast cancer type 1 susceptibility protein (Homo sapiens), P38398; BRCT-phosphopeptide binding, red fluorescence polarization; Potency, µM (top dose mostly 76.9 µM), for inactives: top-dose activity change, negative = inhibition, hits mostly inhibitors; 75,000 tested, 0.03% active; note: % is set by controls: 0 for no effect and ±100 for the full control effect
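Fluorescence polarization: 100 nM His-tagged BRCA1 BRCT with 100 nM TAMRA-labelled phospho-BACH1 decapeptide, phosphate buffer pH 7.3 with 150 mM NaCl, DTT, 0.01% Tween 20; 12 min RT. Binding inhibition seen as FP decrease.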
HEK293 cAMP ctrl – qHTS Assay for Agonists of the Thyroid Stimulating Hormone Receptor: Activators of Intracellular cAMP Concentrations in Parental HEK 293. Potency, µM (highest dose often 57.1 µM), inactives show at the highest dose activation, hits mostly activators. parental HEK293 CNG cAMP sensor, membrane potential fluorescence. 73,000 tested, 2.5% active. AID 938, 2007; note: potency is the fitted concentration of half-maximal effect; % of control where 0% means no effect; nearly all actives have a fitted effect of over 55% in size
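Parental HEK 293 cells stably expressing a cAMP-gated CNG channel were loaded with membrane potential dye containing 100 uM RO 20-1724 for 60 min. Compound added for 30 min; depolarization read as fluorescence intensity at 590 nm.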
BRCT PPI green – qHTS Assay for Inhibitors of BRCT-Phosphoprotein Interaction (Green Fluorophore); BRCA1 BRCT-phosphopeptide binding, green fluorescence polarization; Potency, µM (titrated, usually from 76.9 µM), without a hit: at the top dose activity change, negative = inhibition, most hits filed as inhibitors; 75,000 tested, 0.05% active; AID 875, 2007;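 note: potency is the fitted concentration of half-maximal effect; plate controls were peptide without protein for full effect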
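Compounds were incubated for 12 min at room temperature with a complex of 100 nM fluorescein-tagged pBACH1 decapeptide and 250 nM His-tagged BRCT protein. Buffer was phosphate pH 7.3 with EDTA, DTT and Tween 20. Disruption of binding lowers the polarization signal.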
TSHR agonist – qHTS Assay for Agonists of the Thyroid Stimulating Hormone Receptor | Potency, µM (titrated, usually from 57.1 µM), inactives show top-dose activation, most hits filed as activators | HEK293-CNG-TSHR cells (CNG channel as cAMP sensor), membrane potential dye, cAMP | AID 926, 2007 | 73,000 tested, 0.48% active; active = well fitted activation curve with a large enough effect in the main read-out, with a control signal flat, not every such curve was filed as active; inconclusive = small, poorly fitted or top-dose-only effect, or a change in a side signal; inactive = no such curve, though single readings can be large or run the other way; % of control where 0% means no effect;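 note: the control signal comes from parental cells without the receptor; potency is the fitted concentration of half-maximal effect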
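cAMP rise detected as CNG-channel membrane depolarization by fluorescent dye (emission 590 nm), 30 min after compound, following 60 min dye loading containing 100 uM RO 20-1724 at room temperature. Cells: TSHR/CNG HEK 293, with parental CNG HEK 293 as control.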
* = called active by the depositor; i = inactive; u = inconclusive; x = not tested or not shown; [ ] = remark or other dose. Unless noted, calls come from the whole dose curve; as a rule, active = well fitted curve in the direction sought with a large enough effect; inconclusive = small, poorly fitted or top-dose-only effect, or another doubt; inactive = no such curve, though single readings can be large; an effect the other way counts as inactive or inconclusive.

SMILES | DNA Pol III inh | YjeE inh | BRCT inh red | HEK293 cAMP ctrl | BRCT PPI green | TSHR agonist
O=C(CSc1ncc(-c2ccccc2)n1-c1ccccc1)NCc1ccco1 | 1.1% | i | -3.1% | 31.6µM* | -2.5% | u
CC(C)(C[C@@]1(C)NC(=O)NC1=O)OCc1ccccc1 | 9.8%[11.4 µM] | i | -0.8%[15.4 µM] | -1.8%[11.4 µM] | 0.4%[15.4 µM] | 0.1%[11.4 µM]
CC[C@@H](c1ccc2cc(O)ccc2c1)C(C)(C)C(=O)O | -1.4%[11.4 µM] | i | -2.3%[15.4 µM] | -9.0%[11.4 µM] | -4.5%[15.4 µM] | 2.2%[11.4 µM]
COC(=O)N1[C@H](Cc2ccccc2)C=C[C@]1(C)C(=O)O | 1.3% | i | 0.5% | 23.9% | 0.1% | 8.1%
CCC(Sc1nnc(C)s1)C(=O)Nc1nccs1 (configuration not stated) | -1.5% | i | -0.4% | 25.1µM* | -2.1% | u
O=c1c2ccccc2nnn1CSc1nc2cc(Cl)ccc2c(=O)n1Cc1ccco1 | -7.1% | i | 2.7% | 2µM* | -1.7% | u
O=c1cc(-c2ccc(O)c(O)c2)oc2cc(O[C@@H]3O[C@@H](CO)[C@@H](O)[C@@H](O)[C@H]3O)cc(O)c12 | 1µM* | i | x | -2.4% | x | -5.5%
CCNc1ncc2ncc(=O)n(C3CC3)c2n1 | -9.2% | i | 1.1% | 11.5% | -1.2% | 0.7%
COc1cccc(C2C=C(c3ccc(Br)s3)Nc3ncnn32)c1OC (configuration not stated) | 6.6% | i | 0.2% | 14.1% | 3.7% | 20µM*
COc1ccccc1-c1nnc(SCC(=O)NC2CCCCC2)o1 | 1.0% | i | -1.3% | 2.2% | 0.0% | 6.7%
COC1C=CC23c4cc5c(cc4CN(CC2O)C3C1)OCO5 (configuration not stated) | x | x | -3.3% | x | -1.0%[3.08 µM] | x
O=C(CSc1nc2ccccc2c(=O)n1Cc1ccco1)NCc1ccccc1 | -1.8% | i | 0.3% | 25.1µM* | -1.8% | u
Cc1ccc(OCc2nnc(SCc3nc4ccccc4[nH]3)n2Cc2ccco2)cc1 | 1.8% | i | 0.1% | 31.6µM* | 7.5% | u
COCCn1c(C(=O)N2CCCC2)cc2c1C[C@H]1CN(C(=O)c3ccccc3)[C@@](Cc3ccc(OC)cc3)(C(=O)OC)[C@@H]21 | -12.5% | i | 0.6% | u | -2.2% | u
CCN1CCN(C(=O)C2CCN(C(=O)c3cc4sccc4n3CC)CC2)CC1 | 1.5% | i | 0.5% | 8.7% | -0.6% | 5.6%
CCCCn1c(NCCO)nc2ccccc21 | -3.5% | i | 1.4% | 4.7% | -5.9% | 7.3%
Cc1ccc(O)c(C(=O)c2cnc3c(c2)CN(CCC(C)C)C(=O)N3)c1 | -7.4% | i | 0.0% | 7.0% | -0.3% | 3.7%[11.4 µM]
COc1ccc2[nH]c(C(=O)c3ccccc3)cc2c1 | -11.3% | i | -0.4% | 7.94µM* | -1.3% | u
Clc1ccc(OCc2nc(-c3ccncc3)no2)c(Cl)c1 | 6.8% | i | -0.7% | 25.1µM* | 0.2% | u
COC(=O)c1ccccc1NC(=O)c1ccc(F)cc1 | -1.9% | i | -0.9% | u | 0.1% | u
CO[C@H]1COC(=O)[C@H]2CCCN2C(=O)C/C=C\[C@@H](C)[C@H](OC)COC(=O)[C@@H](OCc2ccccc2)/C=C\[C@@H]1C | x | x | -1.1%[15.4 µM] | 5.9%[11.4 µM] | -0.1%[15.4 µM] | -4.1%[11.4 µM]
CCC(C(=O)N1CCN(c2cccc(Cl)c2)CC1)c1ccccc1 (configuration not stated) | -4.1% | i | 1.3% | 25.1µM* | -0.8% | u
CCC(=O)N1CCN(c2ccccc2NC(=O)COc2cc(C)ccc2C(C)C)CC1 | 0.2% | i | -1.2% | 15.8µM* | 2.1% | u
C[C@H]1COC(=O)[C@H]2CCCN2C(=O)[C@@H](C)COC(=O)[C@H](Cc2ccccc2)NC1=O | x | x | 0.1%[15.4 µM] | -3.4%[11.4 µM] | -1.7%[15.4 µM] | -5.9%[11.4 µM]
O=c1c2ccccc2nnn1CSc1nnc(COc2ccc(Cl)cc2)n1Cc1ccco1 | -0.6% | i | -0.8% | 27.3% | -0.3% | x
SMILES | DNA Pol III inh | YjeE inh | BRCT inh red | HEK293 cAMP ctrl | BRCT PPI green | TSHR agonist
COc1ccc(C(=O)Nn2c(SCC(=O)NCc3ccco3)nc3ccccc3c2=O)cc1 | 10.4% | i | -3.1% | 20µM* | -0.5% | u
Cc1ccc(-c2noc(COc3ccccc3C)n2)cc1 | -2.6% | i | -1.9% | 25.1µM* | -0.4% | u
Cn1c(-c2nc(-c3ccccc3)cs2)nc2ccccc21 | x | x | -3.7% | x | 39.8µM* | x
CCOC(=O)C1CCCN(CC(=O)NC2CC2)C1 (configuration not stated) | -1.6% | i | -0.6% | 1.5% | -0.6% | -0.2%
c1ccc(-c2nnc3sc(-c4csc5c4CCCC5)nn23)cc1 | -7.6% | i | -2.1% | 25.1µM* | 0.1% | u
O=C(O)CCSC1=NCCN1 | -10.4%[11.4 µM] | i | -0.2%[15.4 µM] | 3.4%[11.4 µM] | -1.7%[15.4 µM] | 4.1%[11.4 µM]
OC[C@@H]1O[C@@H](n2cnc3c(NC4CCCC4)ncnc32)[C@@H](O)[C@H]1O | -9.3% | i | -4.2% | u | -2.6% | u
O=C(Cn1c(=O)n2ncnc2c2c3c(sc21)CCCC3)c1ccccc1 | 5.4% | i | -1.0% | 25.1µM* | -0.1% | u
O=C(c1ccncc1)N1CCC[C@@]2(CCN(C(c3ccccc3)c3ccccc3)C2)C1 | -0.8% | i | -0.9% | 3.98µM* | -4.6% | u
